DRD3 agonist: activates the human D3 dopamine receptor | P35462 | D3R DiscoveRx beta-arrestin cells, luminescence, 90 min | max activation, % | 410,000 tested, 0.58% active; in the data active = max activation above about 30%
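Agonist-mode cell screen: cells plated at 1500/well and incubated overnight at 37 °C, then exposed to library compounds for 90 min at 37 °C. Detection reagent was added for 30–60 min at room temperature, and luminescence was read.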
GLP1R cytotox: cytotoxic in the GLP-1 receptor inverse agonist counter-screen; Potency, µM (highest dose often 38.3 µM), usual class: inhibitors; 410,000 tested, 0.13% active; HEK293 cAMP-luciferase reporter cells, luminescence, 24 h;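 note: loss of luciferase light is scored as toxicity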
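To flag toxic compounds, the library was rerun on cells for 24 hr at 37 deg C and 5% CO2. Viability-linked luminescence was captured 12 min after adding luciferase detection reagent.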
GLP1R ag: activates the human GLP-1 receptor; HEK293 GLP-1R CRE-luciferase, luminescence, 4-6 h; cells express a hypersensitive GLP-1R form; Potency, µM (top dose mostly 45.6 µM), actives largely listed as activators; 380,000 tested, 0.007% active; AID 624172
ClpP mod: qHTS Assay for Activators of ClpP; 340,000 tested, 1.9% active; AID 651965, 2013; purified B. subtilis ClpP, FRET peptide cleavage, 20 min; Potency, µM (titrated, usually from 57.5 µM); active = well fitted falling curve with a large enough effect; inconclusive = small, poorly fitted or top-dose-only effect; inactive = no such curve, though single readings can be large or run the other way; note: the source files actives as falling curves though it sought activators and does not explain the sign; nearly all actives have a fitted effect of over 65% in size
Target sequence (P80244 whole entry, looked up): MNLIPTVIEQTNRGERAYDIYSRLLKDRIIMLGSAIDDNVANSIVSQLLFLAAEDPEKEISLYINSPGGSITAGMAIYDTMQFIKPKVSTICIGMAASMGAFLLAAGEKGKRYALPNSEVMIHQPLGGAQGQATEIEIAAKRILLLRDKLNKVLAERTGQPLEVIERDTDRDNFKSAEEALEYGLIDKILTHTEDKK
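Purified B. subtilis ClpP, 10 microg/mL final in Tris/HCl pH8 with KCl, BSA, glycerol and Tween-20, cleaved an Abz/nitrotyrosine-quenched decapeptide. Fluorescence (ex 320, em 430) was read at 0 and 20 min at room temperature. Delta was normalized to 5.8 microM ADEP and DMSO/no-enzyme controls.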
DRD3 antagonist: D3 dopamine receptor (human) antagonism; D3R cells, DiscoveRx beta-arrestin luminescence, antagonist mode; active compounds read low; max response, negative = inhibition, %; 360,000 tested, 2.5% active; AID 652054; in the data active = max response below about -50%; inconclusive = no clear call, values can overlap the other calls
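Cells plated overnight at 1500 cells/well, then exposed to library compounds with dopamine controls for 90 minutes at 37 degrees C. DiscoveRx reagent added for 30–60 minutes at room temperature; luminescence read, quantitative HTS format.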
GLP-1R inv ag: inverse agonists of human GLP-1 receptor. P43220. HEK293 GLP-1R CRE-luciferase, luminescence, 24 h; GLP-1R form is constitutively active. Potency, µM (series often up to 38.3 µM), most hits filed as inhibitors. 410,000 tested, 1.6% active; note: nearly all actives have a fitted effect of over 55% in size
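Inverse agonism was detected as reduced cAMP-driven luciferase luminescence after 24 h compound treatment. The cells were HEK293 clones expressing constitutively active human GLP-1R with the reporter. Reporter-only and GPR119 cell lines served as counterscreen controls.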
Hits are given with their value; n = inactive; u = inconclusive; x = not tested or not shown; ! = not confirmed by another sample. Compounds with a hit are over-represented: about 5.7% of the library has one in this group of screens. Unless noted, calls come from the whole dose curve; as a rule, active = well fitted curve in the direction sought with a large enough effect; inconclusive = small, poorly fitted or top-dose-only effect, or another doubt; inactive = no such curve, though single readings can be large; an effect the other way counts as inactive or inconclusive.

SMILES	DRD3 agonist	GLP1R cytotox	GLP1R ag	ClpP mod	DRD3 antagonist	GLP-1R inv ag
CC(=O)OC[C@@H]1CN(Cc2cccc(C(F)(F)F)c2)C[C@H](n2cnc3c(NCc4ccco4)ncnc32)O1	n	n	n	n	n	u
Cc1cccc(-n2cc(-c3ccccc3)c3c(N4CCC(C)CC4)ncnc32)c1	n	n	x	28µM	x	n
CC(C)(C)n1nnnc1CN(Cc1ccco1)Cc1cc2cc3c(cc2[nH]c1=O)OCO3	n	n	n	28µM	u	n
CC(C)n1nnnc1-c1cccc(Cl)c1	n	n	n	n	-50.6	n
Cc1ccc(C)c(N2CCN(S(=O)(=O)c3cc(C(=O)Nc4ccccc4C(F)(F)F)ccc3F)CC2)c1	n	n	x	n	x	u
CC(C)CCNC(=O)C(c1ccco1)N(Cc1ccc(F)cc1)C(=O)c1snc(C(N)=O)c1N (centres undefined)	n	n	n	n	n	3.55µM
OC(COC(c1ccc(Cl)cc1)c1ccc(Cl)cc1)CN1CCc2ccccc2C1 (centres undefined)	n	u	n	x	-55.9	5.01µM
CCN1C(=O)/C(=C\N2CCN(C)CC2)SC1=S	n	n	n	n	n	n
CC(C)CC1Nc2ncnc(N3CCOCC3)c2N(Cc2ccc(Cl)cc2)C1=O (centres undefined)	n	n	n	n	n	n
O=C1OC2C(O)C(O)OC2C1O (centres undefined)	x	x	n	x	x	x
CCOC(=O)c1nc(N)c(C(=O)OCC)[nH]1	n	n	n	14.1µM	n	n
CN(Cc1ccccc1)C(=O)c1ccc2c(c1)N(Cc1ccc(Cl)cc1)C(=O)c1ccccc1S2=O (centres undefined)	n	n	n	n	x	n
CC(C)c1noc(-c2ccccc2OCC(=O)Nc2cccc([N+](=O)[O-])c2)n1	n	n	x	n	x	n
COc1cc(C(=O)NCCc2sc(-c3ccc(C)cc3)nc2C)cc(OC)c1OC	n	n	n	n	x	n
Cc1ccc(S(=O)(=O)N(CC(=O)NCCSCc2ccco2)c2cc(C)ccc2C)cc1	n	n	n	n	n	11.2µM
COc1ccc(C2N(c3ccc(Cl)cc3)N=C(C(C)=O)N(C)N2C(C)=O)cc1 (centres undefined)	n	n	n	x	n	10µM
COc1ccc(CNC(=O)Cc2ccc(NC(=O)N3CCSc4ncccc43)cc2)cc1OC	n	n	x	u	x	n
CCCCN(C)C(=O)C1CCN(Cc2cccnc2)CC1	n	n	n	x	n	n
C/C(=N\NC(=O)c1nnn(-c2nonc2N)c1-c1cccs1)c1ccc(C)cc1	n	n	n	n	n	n
CCNS(=O)(=O)c1ccc(CCC(=O)N2CCc3ccccc3C2)cc1	n	n	n	n	-72	n
COc1cccc(CCNC(=O)c2c(O)nc3ccccn3c2=O)c1	n	n	n	n	x	n
CC(C)(C)c1ccc(Oc2nc3ccccn3c(=O)c2/C=C(\C#N)c2nc3ccccc3[nH]2)cc1	n	n	x	n	x	n
Cn1c(=O)cc(N2CCN(C(=O)c3ccco3)CC2)[nH]c1=O	n	n	n	n	-113	n
C=CCSc1nc2ccccc2n1C(=O)/C=C/c1cc(OC)c(OC)c(OC)c1	n	u	n	n	-61	n
O=C(Cn1c(=O)n(Cc2ccc(F)cc2)c(=O)c2sc3ccccc3c21)Nc1ccc(F)cc1F	n	n	x	n	x	n
SMILES	DRD3 agonist	GLP1R cytotox	GLP1R ag	ClpP mod	DRD3 antagonist	GLP-1R inv ag
CCOC(=O)C1=CN(Cc2cccc(F)c2)S(=O)(=O)N(C)C1c1cccc(OC)c1 (centres undefined)	37	n	n	n	n	u
COc1ccc(C2C(C(=O)N3CCOCC3)=C(C)NC3=C2C(=O)CC(C)(C)C3)c(OC)c1 (centres undefined)	n	n	n	16µM	u	n
COCCOc1cc(Nc2nnc(C(F)(F)F)s2)c(Cl)cc1Cl	n	n	n	n	-63.8	u
COc1cccc2c(=O)cc(C)n(CC(=O)Nc3ccccc3C)c12	n	n	n	13µM	n	n
C[C@H]1Cn2cnc(C(=O)NCc3ccc(CNC(=O)OC(C)(C)C)cc3)c2C(=O)N1	n	n	n	n	n	n
OC[C@@H](O)C(O[C@@H]1O[C@@H](CO)[C@H](O)[C@H](O)[C@H]1O)[C@H](O)[C@@H](O)CO (some centres undefined)	x	x	n	x	x	x
COc1ccc(NC(=O)c2sc(=O)n(Cc3ccc(F)c(Cl)c3)c2C)cc1OC	n	n	n	n	n	u
COc1ccc(NC(=O)Cn2c(-c3ccccc3)cn(-c3ccc(C)cc3)c2=O)cc1	n	n	n	n	n	10µM

Compound activity from PubChem.
